Assay results reported in PubChem BioAssay AID493014 (National Center for Advancing Translational Sciences (NCATS), 2011).
The campaign covered roughly 340,000 compounds. About 170 (0.05%) were called active. Not shown: some 26% with an inconclusive outcome. The call rests on the fitted dose curve; in most records, active means well fitted inhibition curve with a large enough effect in the signal ratio, with a control signal flat (not every such curve was filed as active); inconclusive means small, poorly fitted or top-dose-only effect, or effect the other way, or a change in a side signal; inactive means flat fitted curve, though single readings scatter; the % refers to the signal ratio. The sample as a whole holds a higher share of actives than the screen did.

Assay: qHTS Assay to Find Inhibitors of Chronic Active B-Cell Receptor Signaling
Details: ABC-DLBCL IkBa-CBG/CBR reporter, luminescence ratio, 4 h; series mostly up to 46.1 µM
Description: NIH Molecular Libraries Probe Production Network [MLPCN] NIH Chemical Genomics Center [NCGC] MLPCN Grant: 1 R03 DA031086-01A1 PI Name: Dr. R. Eric Davis NCGC Assay Overview: Diffuse large B-cell lymphoma (DLBCL) is the most common category of non-Hodgkin lymphoma, with ~20,000 new cases per year in the United States. DLBCL should be regarded as a collection of different neoplasms. Microarray gene expression analysis has defined two principal types of DLBCL, named for their similarity to normal B cell stages or activation states: a germinal center B-cell (GCB) type, and an activated B-cell (ABC) type. In ABC-DLBCL, a constitutive high-level activity of the NF-kappaB family of transcription factors has been observed (1) and NF-kappaB target genes are more highly expressed in ABC primary tumors than in GCB tumors. Functional studies have shown a constitutive high-level activity of the IkappaB (inhibitor of kappa-B) kinase (IKK) complex. […] Further analysis of DLBCL primary tumors for NF-kappaB target gene expression imply that although CARD11 is required for constitutive IKK activity in all ABC-DLBCL lines, mutations in CARD11 may be the root cause of IKK activation only in lines or tumors with such mutations. In other words, CARD11 mutations may explain NF-kappaB activation in only 10% of ABC-DLBCL cases. […] This process has been termed 'chronic active BCR signaling' (CABS). The goal of this screen is to find small-molecule inhibitors of the CABS pathway found in ABC-DLBCL lines using a cell-based assay that measures IkappaBalpa stability, which has already been extensively validated in the OCI-Ly3 line (PubChem AID:445; REF: 4). […] The assay uses green (CBG68) and red (CBR) emitting beetle luciferases [Chroma-GloTM developed by Promega Corp.] where the green luciferase is fused to IkappaBalpha and the red luciferase is present in its native state. Both luciferase genes are stably present in the TMD8 human ABC DLBCL cell line, but their expression is under the control of tetracycline-inducible promoters. Following the addition of doxycycline to induce expression of the luciferases, the green luminescence in control cultures rises only slowly because the CBG fusion partner IkappaBalpha is targeted by IKK activity for rapid degradation. In contrast, green luminescence rises rapidly in the presence of proteasome inhibitors or IKK inhibitors. The rise in red luminescence of CBR is not affected by proteasome or IKK inhibitors, and serves as normalization for cell number and nonspecific effects. Compounds were screened as a concentration-titration series that ranged from 46 uM to 3 nM.
NCGC Assay Protocol Summary: Cells were seeded in 1536-well plates at 5000 cells/4uL in IMDM medium containing 0.5% FBS, w/o phenol red, 1% penicillin/streptomycin. Then, 23 nL of compounds or DMSO were delivered to each well using a pin tool. One uL 20ng/ml doxycycline was then dispensed into white solid 1536-well plates and the plates were incubated at 37C/5% C02 in a cell incubator for 4 hrs. Then 4 uL luminescent substrate mix (in-house prepared: 150 mM Tris-Cl, pH 7.6, 3 mM MgCl2, 1% Triton X-100, 5 mM DTT, 0.2 mM CoA, 0.15 mM ATP, 5 mM D-luciferin, final concentrations) was added to each well. The plate was incubated at r.t. for 10-15 min. The plates were measured on a ViewLux plate reader for green luminescence (540/20 nm filter) and red luminescence (618/8 nm filter). The green and red luminescent signals were corrected for red and green luminescence filter overlap using previously determined filter calibration constants (determined using the procedure outlined in the Promega Technical Manual; REF 4). The %Activity was determined from the ratio of corrected green/red luminescent values. MG132 were used as control. […] Red luminescent %Activity was normalized to the difference between red luminesence in basal cells (0%Activity) and zero luminescence (-100% Activity). […]
Potency means the concentration at half of the fitted maximal effect.

Potency, inactive:
COc1ccc(OCCCC(=O)Nc2cccc(S(=O)(=O)N3CCCCCC3)c2)cc1
CC1CCc2sc(C(=O)NCC(c3ccco3)N3CCCCC3)cc2C1 (stereo unspecified)
O=C(O)CCCn1c(=O)c2cccn2c2ccc(F)cc21
C/C(=N\NC(=S)NC(C)C)c1ccc(C(C)(C)C)cc1
O=C(OCC(=O)N1CCCCCC1)c1ccc(Cl)nc1
Cc1c(C(=O)Nc2cccc(S(=O)(=O)N3CCOCC3)c2)oc2ccccc12
Cc1ccccc1-c1cc(C(=O)NCc2cccs2)n(CC2CC(c3cccnc3)=NO2)n1 (stereo unspecified)
COc1cc(OC)cc(-c2c(-c3cccs3)c3cc(-c4ccc(OC)nc4)ccc3n2C)c1
O=C(OCc1cc(=O)n2ccsc2n1)C1(c2ccc(Cl)cc2)CC1
Cc1ccc(NC(=O)c2ccc(Cl)nc2)cc1S(=O)(=O)N1CCOCC1
O=C(CNS(=O)(=O)c1ccc2c(c1)OCCCO2)N1CCN(c2ccc(F)cc2)CC1
NC(=O)c1ccccc1N(Cc1ccccc1)S(=O)(=O)c1ccccc1
C=CC[C@H](CC(=O)OC(C)(C)C)C(=O)OC[C@H]1CCCN1C(=O)[C@H](CC=C)CC(=O)N(CCO)Cc1ccccc1
CC(C)CC1NC(=O)c2cc(Cl)ccc2-n2c1nc1ccccc1c2=O (stereo unspecified)
Brc1ccc(CN2CC[C@H]3C=CCc4cccc(c43)C2)cc1
COc1ccc(S(=O)(=O)N2CCOCC2)cc1NC(=O)c1ccc(OCC(C)C)c(OC)c1
CCCCNc1c(-c2ccc(OC)c(Sc3ccc(OC)cc3)c2)nc2ccc(Cl)cn12
Cc1cccc(C)c1Nc1nnc(SCC(=O)NCCCN2CCCC2=O)s1
COc1ccccc1CNC(=O)c1ccc(Cl)c(S(=O)(=O)N2CCCC2)c1
COc1ccc(NC(=O)CCC(=O)N2CCN(S(=O)(=O)c3ccc(C)cc3)CC2)c(OC)c1
COC(=O)c1ccc(/C=C/c2c(-c3ccc(OC)cc3)sc3ccccc23)cc1
CCOc1ccc(S(=O)(=O)Nc2ccc(C(=O)NCCCN3CCCC3=O)cc2)cc1
O=C(COc1ccc(F)cc1Br)NCC1COc2ccccc2O1 (stereo unspecified)
Cc1ccnc(N2C(=O)c3ccc([N+](=O)[O-])cc3C2=O)c1
COc1ccccc1S(=O)(=O)NCc1ccc(C(=O)N(C)Cc2ccc(F)cc2)cc1
CC(NC(=S)Nc1ccc(OC(F)F)cc1)c1ccc(F)cc1 (stereo unspecified)
COc1ccc(-c2sc3ccccc3c2-c2ccc(OCCN3CCOCC3)cc2)cc1
COc1ccccc1-c1oc2ccccc2c1C#CCCCCO
O=C1Nc2ccccc2/C1=C/c1ccnc2ccccc12
O=C(NCCc1ccco1)c1ccc(OCc2cn3ccccc3n2)cc1
CC(C)CN(C(=O)COC(=O)c1ccc(Cl)c(N)c1)c1c(N)n(Cc2ccccc2)c(=O)[nH]c1=O
Cc1onc(-c2c(F)cccc2Cl)c1C(=O)OCC(=O)N1C(C)CCCC1C (stereo unspecified)
CN(CC(=O)NC1CCN(Cc2ccccc2)CC1)S(=O)(=O)c1ccc(Cl)s1
COc1ccc(S(=O)(=O)N2CCCCCC2)cc1C(=O)N(C)Cc1cccc(OC)c1OC
COc1cc(/C=C2\Oc3ccc(C#Cc4ccc(O)cc4)cc3C2=O)cc(OC)c1
O=C(c1ccc(N2CCOCC2)c([N+](=O)[O-])c1)N1CCN(c2ccccc2F)CC1
Cc1ccc(C)c(OCCC(=O)Nc2cccc(S(=O)(=O)N3CCCC3)c2)c1
CN(C)C(=O)CCc1ccc2c3c([nH]c2c1)[C@]1(CCC2CCCC2)[C@@H](C(=O)N2CCOCC2)C[C@H](CC(=O)NCc2ccco2)C(=O)N1CC3
C[C@H](OC(=O)n1ccnc1)[C@@H]1O[C@@]2(C)CCC[C@@H]1O2
CC(C(=O)Nc1ccc(S(=O)(=O)N2CCCC2)cc1)N(C)Cc1ccc(F)cc1 (stereo unspecified)
CSc1ccccc1NC(=O)c1cnc2sc(C)cn2c1=O
O=C(Cc1ccc(S(=O)(=O)N2CCOCC2)s1)N1CCN(c2ccc(C(F)(F)F)cc2[N+](=O)[O-])CC1
CN(CCc1ccccc1)C(=O)c1cccc(NC(=O)Cc2ccc([N+](=O)[O-])cc2)c1
Cc1ccc2c(CN3CCN(S(=O)(=O)c4ccccc4C(F)(F)F)CC3)cc(=O)oc2c1
CCOC(=O)N1CCN(S(=O)(=O)c2ccc(OC)cc2)CC1
COc1cccc(CNC(=O)COc2cc(O)c3c(c2)OC(C)(C)CC3=O)c1
CCc1ccc(C(=O)NNC(=O)C2CCN(c3ncnc4sc(C)c(C)c34)CC2)cc1
Cc1ccc(C(=O)CN2C(=O)NC3(CCc4ccccc43)C2=O)c(C)c1 (stereo unspecified)
Cc1ccc2nc(NC(=O)CSc3nc(=O)n(CCCN(C)C)c4c3CCC4)sc2c1
CCN(CC)c1ccc(S(=O)(=O)N2CCCCC2)cc1NC(=O)C1=COCCO1
COc1ccc(C)cc1NC(=O)c1cc(-c2ccccc2)nc2c1cnn2C(C)C
COc1ccc(C)cc1NC(=O)CN1c2cccc3cccc(c23)S1(=O)=O
C/C=C/c1ccc(OCC(=O)NNC(=O)CN(C)S(=O)(=O)c2ccc(C)cc2)c(OC)c1
CN(CC(=O)Nc1ccc(OC(F)F)cc1)S(=O)(=O)/C=C/c1ccccc1
COc1ccc2sc(-c3ccccc3OC)c(-c3ccc(OCCN4CCCC4)cc3)c2c1
Cc1ccc(NC(=O)CN(C)C(=O)c2cccc(S(=O)(=O)N3CCCC3)c2)cc1
CC1CCCCC12NC(=O)N(CC(=O)OCc1c(F)cccc1Cl)C2=O (stereo unspecified)

Potency, active:
COc1ccc(CNC(=O)/C(C#N)=C/c2cccc(OC)c2OC)cc1 11.2 µM
CC/C(=N\NC(=S)NC(C)C)c1ccc(OC(F)F)cc1 22.4 µM
CCCOc1ccccc1C1CC(=O)Nc2cc3c(cc21)OCO3 (stereo unspecified) 23.1 µM
COc1cc(C#Cc2ccc3cc(CCCO)oc(=O)c3c2)cc(OC)c1 14.6 µM
